{
  "source": "PubChem BioAssay (EPA / NIEHS)",
  "note": "Activity calls are given as the source filed them. Rule for the calls: active = hit-call score of the fitted dose curve at least 0.9, where 1 is the maximum; inactive = score below 0.9.",
  "data": [
    {"read-out": "matrix metalloproteinase-10 (MMP10), MMP10 (gene 4319)", "test": "LTEA_HepaRG_MMP10: Life Technologies and Expression Analysis (LTEA) Assay for matrix metalloproteinase-10 (MMP10) using HepaRG (AID 2283517)", "conditions": "mRNA level, 48 h; actives raise or lower the signal", "experimental": "LTEA_HepaRG is a cell based, multiplexed-readout assay that uses HepaRG, a human liver cell line, with measurements taken at 48 hours after chemical dosing on a 96-well plate.LTEA_HepaRG_MMP10 is one of 102 assay component(s) measured in the LTEA HepaRG cell culture assay. It is a marker of Fibrosis.Data from the assay component LTEA_HepaRG_MMP10 was analyzed into 1 endpoint. This assay endpoint, LTEA_HepaRG_MMP10, was analyzed with bidirectional fitting relative to DMSO as the negative control and baseline of activity. Using a type of inducible reporter, measures of mRNA induction for gain or loss-of-signal activity can be used to understand regulation of transcription factor activity. To generalize the intended target to other relatable targets, this assay endpoint is annotated to the protease intended target family, where the subfamily is matrix metalloproteinase.\nA total of 1060 chemcials from the ToxCast library were tested in eight-point concentration-response experiments. Cell culture and cytotoxicity assays were conducted at Thermo Fisher Scientific's Custom Services facility (Madison, WI). A single lot of human HepaRG cells (Thermo Fisher Scientific, Frederick, MD) was used for the cell culture experiments. 96-well format collagen type I coated plates of human HepaRG cells were prepared using established methods. Briefly, cryopreserved HepaRG cells were thawed, plated at a density of approximately 100,000 cells/well in HepaRG Thaw, Plate, and General Purpose media (HPRG770, Thermo Fisher Scientific), and incubated for 48 hours. 0.5% DMSO was selected as vehicle control to balance the requisite need of DMSO in HepaRG cultures to maintain differentiation (for example, baseline metabolism, proportions of hepatocytes vs. cholangiocytes), while enabling further hepatic receptor pathway activation (for example, PXR and CAR) in response to chemical exposure. 48 hours after plating, the culture medium was replaced with HepaRG Serum-Free Incudtion Media. Cells were exposed to each test chemical in duplicate and maintained in CO2 incubators for another 48 hours. Chemical plates were thawed to room temperature and 200x concentrations of treatment groups were prepared. 8-point conentration-reponse curves were made with the highest exposure at 100 uM, followed by half-log dilutions, all in 0.5% DMSO. Each test plate contained variouse controls, induction positive controls (1mM phenobarbital), cytotoxicity positive controls ([…] aflatoxin B1), vehicle controls (0.5% DMSO), and total lysis controls (0.5% DMSO). Cell morphology images were taken using an Essen IncuCyte FLR automated microscope, with six 96-well plates imaged in about 24 minutes. Images were captured and exported and JPEG files. Spent culture media was transfered to black-well plates for the LDH assay, and remaining media was sorted at -80 C for later use. Cells were treated with RLT buffer and frozen until shipped for gene expression analysis. Total RNA was isolated from the cell suspension in 75 uL of Buffer RLT (Qiagen, Germantown, MD 20874) by Quintiles/Expression Analysis (Durham, NC) using a custom isolation procedure. Total RNA from each plate well was transferred to a preamplification plate. Fluidigm's 96.96 Dynamic ArrayTM (Fluidigm, Amsterdam, the Netherlands) technology was used for gene expression analyses by quantitative reverse transcription polymerase chain reaction (qRT-PCR, performed by Quintiles/Expression Analysis, Durham, NC)89. Standard TaqManTM Assays (Applied Biosystems/ThermoFisher Scientific, Foster City, CA) were used to assess the expression of 93 genes selected based on their selectivity and sensitivity to important hepatic receptors known to be modulated by environmental chemicals; importance in human hepatocyte functionality; and hepatotoxicity. […]", "values": [
      {"smiles": "Cc1cc2c3c(c1)C(c1ccccc1)=N[C@@H](NC(=O)c1ccncc1)C(=O)N3CC2", "outcome": "inactive"},
      {"smiles": "Oc1c(Cl)c(Cl)c(Cl)c(Cl)c1Cl", "AC50": "25.5 µM (active)"},
      {"smiles": "Cc1ccccc1O", "outcome": "inactive"},
      {"smiles": "C[C@]12CCC(=O)C=C1CC[C@@H]1[C@@H]2CC[C@@]2(C)[C@H]1CC[C@]2(C)O", "outcome": "inactive"},
      {"smiles": "O=C(O)C(F)(F)C(F)(F)C(F)(F)C(F)(F)C(F)(F)F", "outcome": "inactive"},
      {"smiles": "CCCN(CCC)N=O", "outcome": "inactive"},
      {"smiles": "C=CC(=O)NCNC(=O)C=C", "outcome": "inactive"},
      {"smiles": "CCCCCCCCCc1ccc(O)cc1", "outcome": "inactive"},
      {"smiles": "CC(c1ccc(O)cc1)(c1ccc(O)cc1)c1ccc(O)cc1", "AC50": "50 µM (active)"},
      {"smiles": "Cc1ccc(O)c(C)c1", "outcome": "inactive"},
      {"smiles": "CC(C)(O)C(=O)Nc1ccc([N+](=O)[O-])c(C(F)(F)F)c1", "outcome": "inactive"},
      {"smiles": "CC(C)(c1ccccc1)c1ccc(O)cc1", "outcome": "inactive"},
      {"smiles": "CCCCCCOC(=O)c1ccccc1C(=O)OCCCCCC", "outcome": "inactive"},
      {"smiles": "CN(C)c1nc(=O)n(C2CCCCC2)c(=O)n1C", "outcome": "inactive"},
      {"smiles": "ClC1=C(Cl)[C@]2(Cl)[C@@H]3[C@@H]4C[C@@H]([C@H]5O[C@@H]45)[C@@H]3[C@@]1(Cl)C2(Cl)Cl", "outcome": "inactive"},
      {"smiles": "O=C(O)C(F)(F)C(F)(F)C(F)(F)C(F)(F)C(F)(F)C(F)(F)C(F)(F)C(F)(F)F", "AC50": "76.9 µM (active)"},
      {"smiles": "c1ccc(-c2ccccc2)cc1", "outcome": "inactive"},
      {"smiles": "C1CC2OC2CC1C1CO1", "note": "(stereo not given)", "outcome": "inactive"},
      {"smiles": "NS(=O)(=O)C(F)(F)C(F)(F)C(F)(F)C(F)(F)C(F)(F)C(F)(F)C(F)(F)C(F)(F)F", "AC50": "33.9 µM (active)"},
      {"smiles": "Nn1cnnc1", "outcome": "inactive"},
      {"smiles": "O=C(O)C(F)(F)C(F)(F)C(F)(F)C(F)(F)C(F)(F)C(F)(F)C(F)(F)C(F)(F)C(F)(F)F", "AC50": "37.1 µM (active)"},
      {"smiles": "COS(=O)(=O)OC", "outcome": "inactive"},
      {"smiles": "O=C(NC(=O)c1cc(F)c(F)cc1Cl)Nc1cc(F)ccc1N1CCC(C(=O)O)CC1", "outcome": "inactive"},
      {"smiles": "Cc1cc(O)ccc1Cl", "outcome": "inactive"},
      {"smiles": "Cc1ccccc1CO[C@@H]1C[C@@]2(C(C)C)CC[C@]1(C)O2", "outcome": "inactive"},
      {"smiles": "Oc1ccc(C(c2ccc(O)cc2)(C(F)(F)F)C(F)(F)F)cc1", "AC50": "82.7 µM (active)"},
      {"smiles": "Clc1ccc(Cl)cc1", "outcome": "inactive"},
      {"smiles": "CC1=C2C[C@H]3[C@@H](CC=C4C[C@@H](O)CC[C@@]43C)[C@@H]2CC[C@]12O[C@@H]1C[C@H](C)CN[C@H]1[C@H]2C", "outcome": "inactive"},
      {"smiles": "CO/C=C(/C(=O)OC)c1ccccc1COc1cccc(C(F)(F)F)n1", "AC50": "12.6 µM (active)"},
      {"smiles": "Clc1ccc(C(Cl)(Cl)Cl)cc1", "outcome": "inactive"},
      {"smiles": "O=C(NC(=O)c1c(F)cccc1F)Nc1cc(Cl)c(OC(F)(F)C(F)F)c(Cl)c1", "outcome": "inactive"},
      {"smiles": "O=NN(c1ccccc1)c1ccccc1", "outcome": "inactive"},
      {"smiles": "N#Cc1ccc(N(CC(N)=O)CC(F)(F)F)cc1C(F)(F)F", "outcome": "inactive"},
      {"smiles": "Cc1cccc(C)c1N", "outcome": "inactive"},
      {"smiles": "Cc1cc(-c2ccc(N)c(C)c2)ccc1N", "outcome": "inactive"},
      {"smiles": "Cc1ccccc1[N+](=O)[O-]", "outcome": "inactive"},
      {"smiles": "CC(C)C(=O)OCC(C)(C)C(OC(=O)C(C)C)C(C)C", "note": "(stereo not given)", "outcome": "inactive"},
      {"smiles": "Clc1ccc(C(c2ccccc2Cl)C(Cl)(Cl)Cl)cc1", "note": "(stereo not given)", "outcome": "inactive"},
      {"smiles": "O=C(N[C@H]1CN2CCC1CC2)c1cc2ccoc2cn1", "outcome": "inactive"},
      {"smiles": "Oc1ccc(Cl)cc1Cl", "outcome": "inactive"}
    ]}
  ]
}
